High-throughput results as filed in PubChem.
Rows were chosen to be rich in hits. Some 4.7% of all compounds tested hit in one or more screens of this group.
PABP1 MLLE inh – inhibitors of microRNA-mediated deadenylation, human PABP1 MLLE binding; GST-MLLE / FITC-PAM2 fluorescence polarization; inhibition, % at 20 µM; 0.36% of 360,000 active; in the data active = inhibition above about 35%, passing the limit was not always enough;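 note: plate controls were DMSO wells with GST-MLLE for no effect and wells lacking GST-MLLE protein for full effect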
Target sequence (P11940 whole entry, looked up): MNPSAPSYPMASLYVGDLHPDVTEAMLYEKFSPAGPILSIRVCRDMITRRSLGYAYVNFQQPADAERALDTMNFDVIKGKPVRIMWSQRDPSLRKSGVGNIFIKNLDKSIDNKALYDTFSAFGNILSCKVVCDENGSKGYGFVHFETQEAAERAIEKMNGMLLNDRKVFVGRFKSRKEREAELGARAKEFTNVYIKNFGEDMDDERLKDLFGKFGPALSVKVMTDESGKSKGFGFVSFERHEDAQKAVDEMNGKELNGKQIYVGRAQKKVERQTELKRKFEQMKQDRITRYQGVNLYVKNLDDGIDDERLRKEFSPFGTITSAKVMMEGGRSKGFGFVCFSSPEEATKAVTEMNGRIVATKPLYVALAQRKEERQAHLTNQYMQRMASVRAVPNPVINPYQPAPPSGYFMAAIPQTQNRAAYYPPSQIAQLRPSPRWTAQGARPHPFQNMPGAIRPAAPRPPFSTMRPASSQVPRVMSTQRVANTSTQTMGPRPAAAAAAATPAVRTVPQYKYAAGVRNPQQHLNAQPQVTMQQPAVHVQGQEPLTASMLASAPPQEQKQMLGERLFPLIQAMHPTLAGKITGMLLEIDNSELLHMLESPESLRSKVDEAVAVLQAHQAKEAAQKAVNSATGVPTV
eIF4H FP inh – inhibitors of RNA binding by human eIF4H; eIF4H fluorescence polarization binding assay; inhibition, % at 35 µM; Q15056; 0.94% of 290,000 active;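 note: calls also rest on retests at 20 µM and on dose response follow-up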
PABP polyA inh – PABP-poly(A) binding inhibition. P11940. PABP-poly(A) RNA binding, fluorescence polarization. inhibition, % at 35 µM. 1% of 290,000 active. AID 2014;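 note: calls also rest on retests at 20 µM and on dose response follow-up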
SUMO HTRF inh – inhibitors of human SUMOylation (UBC9). HTRF SUMOylation assay, SAE1/SAE2 + UBC9, in vitro. inhibition, % at 35 µM. 0.36% of 290,000 active; in the data active = inhibition above about 50%, passing the limit was not always enough; inconclusive = no clear call, values can overlap the other calls
Efflux pump inh – blocks antifungal efflux pumps in multiplex yeast assay. S. cerevisiae Candida pump triplex, Nile Red efflux. inhibition, % at 10 µM. 0.44% of 330,000 active. AID 485275;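 active = plate passing quality check with inhibition over a set limit, or well fluorescence over plate mean plus 4 SD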;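 note: Nile Red retained in pooled yeast measured as flow cytometry median fluorescence; 0% = buffer negative control and 100% = Enniatin B positive control; higher means more Nile Red kept so more efflux inhibition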
ALR inh – human ALR oxidase inhibition via reduced H2O2 | AID 485317 | purified ALR, DTT oxidation, H2O2 HRP-luminol luminescence | P55789 | 3.8% of 290,000 active | inhibition, % (concentration not given with the values);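 active = mean replicate inhibition above about 79%, with every replicate also reaching it, limit read from the data; inconclusive = only one of the two criteria met; inactive = mean below limit and not every replicate reaching it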
Numbers without * were called inactive; ? = inconclusive; . = not tested or not shown. Unless noted, the rule behind the calls is not given here.

SMILES | PABP1 MLLE inh | eIF4H FP inh | PABP polyA inh | SUMO HTRF inh | Efflux pump inh | ALR inh
COc1cc(/C=C2/C(=O)NN(c3ccc(C)c(Cl)c3)C2=O)cc([N+](=O)[O-])c1O | -55 | -3 | 13 | -10 | 0 | 99*
CCCCN1CC[C@@H]2C=CC[C@H](C(=O)OC)[C@@H]2C1=O | -1 | . | . | . | 0 | .
Cc1ccc(NC(=O)CSc2ncc3ccccn23)cc1C | 21 | 5 | 3 | 10 | 0 | 99*
CCCN1C(=O)/C(=C2/C=Cc3ccccc3N2CC)SC1=S | -8 | -9 | 4 | 8 | 0 | 10
N#C/C(=C\c1c(N2CCOCC2)nc2ccccn2c1=O)S(=O)(=O)c1ccccc1 | 1 | -5 | 3 | 7 | 0 | 2
C[C@@H]1CN([C@@H](C)CO)C(=O)CCCn2nncc2CO[C@H]1CN(C)C(=O)c1ccc2ccn(C)c2c1 | -1 | . | . | . | . | .
COc1ccc(C(C(=O)NC2CCCCC2)N(Cc2cccnc2)C(=O)c2snc(C(N)=O)c2N)cc1 (stereo not given) | -1 | 5 | -8 | -8 | 0 | -13
O=C(Nc1nc2c(s1)CCCC2)c1ccc(N2C(=O)CCC2=O)cc1 | 7 | 6 | -2 | -2 | 0 | 97*
CCOC(=O)NNc1ccc2nonc2c1[N+](=O)[O-] | . | 46 | 44 | 77* | 0 | -21
CCN1C(=O)/C(=C2/C=Cc3ccccc3N2CC)SC1=S | -107 | -3 | -2 | -9 | 0 | 99*
O=C(COC(=O)c1ccncc1)Nc1cc(Cl)c(Cl)cc1Cl | . | 7 | -7 | 22 | 0.8* | -12
OC(c1ccccc1)c1ncc(-c2cccc(OCc3ccccc3)c2)[nH]1 (stereo not given) | -8 | . | . | . | . | .
O=C(NC1CCCCC1)C1CCN(S(=O)(=O)c2cccc3cccnc23)CC1 | -9 | -13 | -2 | -1 | 0 | -23
Cc1nc(-c2cccs2)sc1C(=O)O | 4 | -14 | 2 | 13 | 0 | -3
COc1cc(NS(=O)(=O)c2ccc(NC(=O)NC3CCCCC3)cc2)nc(OC)n1 | 5 | -5 | 4 | -3 | 0 | 98*
CC1(C)C(=O)Nc2ccccc2N1C(=O)COc1ccc(C#N)cc1 | -17 | . | . | . | 0 | 3
COC(=O)CSc1nc2ccc(N)cc2s1 | 5 | -3 | -6 | 27 | 0 | 99*
CCc1n(CC(O)COC2CCCCC2)c2ccccc2[n+]1C (stereo not given) | -94 | 1 | 53* | 9 | 0 | -6
CSc1ccc(-c2nc(CSCC(=O)N3CCOCC3)c(C)o2)cc1 | 23 | -14 | -8 | -4 | 0 | 98*
CCN(CC)c1ccc(NC(=O)c2ccc(Br)o2)cc1 | -5 | 0 | 9 | -10 | 0 | 96*
Cc1cc(C)n(CCC(=O)N2CCCC(Nc3ccc(F)cc3)C2)n1 (stereo not given) | 1 | -4 | 6 | 10 | 0 | 98*
CCOC(=O)/C(C#N)=C/c1ccc(OC)c(OC)c1 | -2 | -4 | -1 | 13 | 0 | -1
Oc1ccccc1N1CCN(CC(O)COCc2ccccc2Cl)CC1 (stereo not given) | 5 | -1 | -8 | 6 | 0 | 99*
CSc1ccc(-c2nc(CSCC(=O)NC3CC3)c(C)o2)cc1 | 22 | -6 | -2 | 23 | 0 | 98*
Cc1cc(SC#N)cc(C)c1NC(=O)CCl | 28 | 8 | 2 | -9 | 0 | ?
SMILES | PABP1 MLLE inh | eIF4H FP inh | PABP polyA inh | SUMO HTRF inh | Efflux pump inh | ALR inh
CCOc1cc(N2CCOCC2)c(OCC)cc1NC(=O)c1ccc(OC)c(S(=O)(=O)N2CCOCC2)c1 | -4 | . | . | . | 0 | -46
Cc1ccc([C@@H]2CC(=O)[C@@H]3CN(S(=O)(=O)c4ccccc4C)[C@H](c4ccc(Cl)cc4)C[C@@H]3N2S(=O)(=O)c2ccc(C)cc2)cc1 | -6 | . | . | . | . | .
N#CC(C(=O)Nc1cccc(Cl)c1)=C1Nc2ccccc2N1 | 11 | -4 | -9 | -16 | 0 | 0
Cc1ccc(C)c(NC(=O)NNC(=O)c2cc3occc3[nH]2)c1 | -4 | 2 | 2 | 11 | -1 | 4
O=P(c1ccccc1)(c1ccccc1)c1cc(S(=O)(=O)O)ccc1O | -9 | 78* | 30* | 5 | 0 | -8
CC[n+]1ccccc1/C=C/Nc1ccccc1 | -110 | -2 | 51* | -3 | 0 | 14
CN(Cc1nc2ccccc2c(=O)[nH]1)C(=O)c1cc(C2CC2)nn1-c1ccccc1 | 0 | . | . | . | 0 | 18
Cc1ccc(NC(=O)CSC2=NCCN2)cc1 | 39* | -7 | -10 | -7 | 0 | -3
O=C(c1cccc([N+](=O)[O-])c1)N1CCc2ccccc21 | -4 | 5 | -2 | 0 | 0 | .
N#CCSCC(=O)Nc1ccc(Br)cc1 | 14 | -4 | -6 | 7 | 0 | 3
CN(Cc1ccc(Cl)c(Cl)c1)C(=O)C1CSC2(C)CCC(=O)N12 (stereo not given) | -11 | . | . | . | 0 | 0
COc1ccc(OCC(O)CN2CCN(c3ccc(OC)cc3)CC2)cc1 (stereo not given) | -9 | 0 | -8 | -10 | 0 | 99*
CN1c2ccccc2C(C)(C)C12C=Nc1c(cc(N3CCOCC3)c3ccccc13)O2 (stereo not given) | -6 | -1 | 8 | 73 | . | .
COc1ccccc1/C=N/NC(=O)Cn1cnc([N+](=O)[O-])n1 | -2 | -1 | -5 | 6 | 0 | -17
O=C(O)C1Nc2c(O)cc(Cl)c([N+](=O)[O-])c2C2C=CCC12 (stereo not given) | 19 | ? | 5.4* | 99* | 0 | 64
Cc1ncc([N+](=O)[O-])n1CCO | 7 | 5.6* | 77 | 7 | 0 | 4
O=C(O)CCN1C(=O)CC(N2C(=O)/C(=C/c3ccc(Cl)cc3)SC2=S)C1=O (stereo not given) | 33 | -10 | 20 | 2 | 0 | 98*
CCOC(CNc1ncnc2sc(-c3ccccc3)cc12)OCC | -16 | -2 | 2 | -15 | 0 | 97*
CCCNC(=O)N(C)C[C@H]1Oc2ncc(C#CCc3ccccc3)cc2C(=O)N([C@H](C)CO)C[C@H]1C | 7 | . | . | . | . | .
COCCNC(=O)C1(C)CCCN(C(=O)c2cc(C)oc2C)C1 (stereo not given) | 10 | . | . | . | . | .
O=C(Nc1ccc2c(c1)nc1n2CCN(C2CCCCC2)C1)c1ccco1 | -29 | 94* | 22 | 38 | . | .
CC(C)Oc1ccc(S(=O)(=O)N2CCOCC2)cc1NC(=O)CSC(=S)N1CCCC1 | 8 | . | . | . | . | .
O=C1NC(c2ccco2)Nc2sc3c(c21)CCN(Cc1ccccc1)C3 (stereo not given) | -74 | 116* | 124* | -9 | 0 | 5
Cn1nc(-c2ccc(Cl)cc2)c2cc(C(=O)N3CCOCC3)sc21 | -1 | 8 | 9 | 1 | 0 | 95*
COc1ccc(C2C3=C(CC(C)(C)CC3=O)Nc3cc4c(cc32)OCO4)cc1 (stereo not given) | -10 | -9 | -2 | -3 | 0 | ?
CCCCNC(=O)c1onc(CS(=O)(=O)c2ccccn2)c1C(=O)NCCCC | -13 | . | . | . | 0 | .
O=C(NNC(=O)c1cccs1)c1ccccc1 | -3 | -4 | 6 | 2 | 0 | 2
